The text below walks through data of PubChem BioAssay AID720541 (National Center for Advancing Translational Sciences (NCATS), 2013).

Among all 1,300 compounds or so, about 420 (32%) were called active. About 32% were inconclusive and are not listed. Calls come from the whole dose curve; as a rule, active = well fitted inhibition curve with a large enough effect; inconclusive = small, poorly fitted or top-dose-only effect; inactive = no such curve, though single readings can be large or run the other way. This is one part of the list. Where a call stands in place of a potency, no number is given.
Potency is the fitted concentration of half-maximal effect.

This assay deals with C-terminal-binding protein 1 (Homo sapiens) (UniProt Q13363). The experiment in a line: qHTS for Inhibitors of the Phosphatase Activity of Eya2: Carboxyl-terminal binding protein (CtBP) Counterscreen for Cherry-picked Compounds. Note: nearly all actives have a fitted effect of over 65% in size. The conditions noted are these: purified protein-protein binding, AlphaScreen, 3 h; series mostly up to 46.1 µM. The method, boiled down:
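Cherry-picked compounds (final 2.5 nM–46 uM) were incubated 2 h at RT with 25 nM CtBP-6xHIS and 25 nM GST-E1A. Alpha beads (20 ug/mL) were then added for 1 h, light-protected; DMSO and E1A peptide inhibitor wells set the normalization.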
Regarding `CN(CC(=O)Nc1cccc(F)c1)C(=O)c1ccc(COc2ccccc2)cc1`, the Potency entry was “inactive”.

Turning to `O=C(Nc1ccccc1)c1ccc2nc(-c3ccco3)c(-c3ccco3)nc2c1`, the Potency is 13.5 µM (active).

Turning to `CC(C)N=c1cc2n(-c3ccc(Cl)cc3)c3ccccc3nc-2cc1Nc1ccc(Cl)cc1`, the Potency was 3.38 µM (active).

Take `N/C(=N\OC(=O)c1ccc2ccccc2c1)c1ccncc1`: the Potency result is “inactive”.

Regarding `S=C(NCCCc1cnc[nH]1)NCCCN(Cc1ccc(Cl)cc1)c1ccc(-c2ccccc2)cn1`, the Potency was 15.1 µM (active).

With `CC1CCN(C2=C(NS(=O)(=O)c3ccc(Br)cc3)C(=O)c3ccccc3C2=O)CC1`, the Potency was 5.36 µM (active).

With `Cc1ccc(C(=O)N2CCN(c3ccc(NC(=S)NC(=O)c4cccs4)cc3)CC2)cc1`, the Potency entry was “inactive”.

On to `CN(C)c1ccc(C=C2c3ccccc3-c3ccccc32)cc1`, for which the Potency is 8.49 µM (active).

`CS(=O)(=O)c1ccc(-c2nnc(NC(=O)C3=COCCO3)o2)cc1`: the Potency result is “inactive”.

Turning to `Cc1cc(NC(=O)CS(=O)(=O)c2cn(Cc3cccc(Br)c3)c3ccccc23)no1`, the Potency entry was “inactive”.

Consider `COc1ccc(S(=O)(=O)c2c(O)c3ccc(C(=O)Nc4ccccc4F)cc3[nH]c2=O)cc1`, for which the Potency is 0.757 µM (active).

Take `CCN(CC)c1ccc(/C=N/N2CCN(Cc3ccccc3Cl)CC2)cc1`: the Potency was 8.49 µM (active).

Consider `Clc1ccc(-c2ccc(CNCc3ccccn3)o2)cc1`, for which the Potency is 12 µM (active).

`O=C(Nc1ccccc1Cl)N1CCN(c2ccc3nnc(-c4ccccc4)n3n2)CC1`: the Potency was 5.36 µM (active).

As to `C/C(N)=C(/C#N)C(=O)CSc1nnc(Nc2cccc(C)c2)s1`, the Potency result is “inactive”.

With `Nc1ccc2nc3c(=O)[nH]c(=S)[nH]c3nc2c1`, the Potency is 3.79 µM (active).

In the case of `C=C(CC[C@]12OC(C(=O)O)C(O)(C(=O)O)C(C(=O)O)(O1)C(OC(=O)/C=C/[C@@H](C)C[C@@H](C)CC)C2O)[C@@H](OC(C)=O)[C@H](C)Cc1ccccc1` (stereo not given in full), the Potency result was “inactive”.

In the case of `O=C(Nc1ccccc1)C(Cl)C(=O)c1ccccc1` (stereo not given), the Potency result was “inactive”.

Consider `COc1cc2c(cc1OC)C(c1ccc([N+](=O)[O-])cc1)NCC2` (stereo not given), for which the Potency result is “inactive”.

With `CC(=O)Oc1ccc(C(=O)OCC(=O)c2c(N)n(C)c(=O)n(C)c2=O)cc1OC(C)=O`, the Potency was 6.01 µM (active).

Consider `COc1ccc(N=C2SC(C(=O)N3CCN(c4ccc([N+](=O)[O-])cc4)CC3)CC(=O)N2C)cc1` (stereo not given), for which the Potency entry is “inactive”.

With `O=C(O)c1ccc(Nc2nc(-c3ccccc3)nc3ccccc23)cc1`, the Potency is 9.53 µM (active).

In the case of `O=C(c1cccc(S(=O)(=O)Nc2ccccc2Cl)c1)N1CCN(c2ccccc2O)CC1`, the Potency was 15.1 µM (active).

With `COc1ccc(Cl)cc1NC(=O)CCCn1c(=O)c2cccn2c2cccnc21`, the Potency result is “inactive”.

For `Cc1csc(NC(=O)CSc2ccc(-c3ccccn3)nn2)n1`, the Potency is 4.26 µM (active).

Regarding `CCOc1cc(/C=C2\C(=N)N3N=C(CC)SC3=NC2=O)ccc1OCCOc1ccc(NC(C)=O)cc1`, the Potency is 3.79 µM (active).

`O=c1c2ccccc2nnn1CSc1nnc(C2COc3ccccc3O2)n1-c1ccccc1` (stereo not given): the Potency entry was “inactive”.

`Cn1c(=O)c2[nH]c(COc3ccccc3)nc2n(C)c1=O`: the Potency entry is “inactive”.

With `COc1ccc(-c2noc(N3CCC(C(=O)Nc4cc(OC)ccc4OC)CC3)n2)cc1`, the Potency entry is “inactive”.

On to `COc1ccc(C2CC(c3ccccc3OC(=O)/C=C/c3ccccc3)=NN2C(C)=O)cc1` (stereo not given), for which the Potency is 1.69 µM (active).

Regarding `CNc1ccc(C=C2c3ccccc3-c3ccccc32)cc1`, the Potency was 12 µM (active).

Turning to `CCC(C)c1ccc2oc(-c3ccc(NC(=O)c4ncn[nH]4)cc3)nc2c1` (stereo not given), the Potency was 13.5 µM (active).

As to `O=C(O)c1cc(-c2ccc(/C=C3\NC(=O)N(c4ccc(Cl)cc4)C3=O)o2)ccc1Cl`, the Potency was 8.49 µM (active).

For the compound `CC1=CC(C)(C)Nc2ccc(OC(=O)CN3C(=O)c4ccccc4C3=O)cc21`, the Potency result is “inactive”.

Take `O=C1/C(=C/c2ccco2)SC(=S)N1c1cccnc1`: the Potency is 15.1 µM (active).

Regarding `C[C@H](CCC(=O)NCC(=O)O)[C@H]1CC[C@H]2[C@@H]3[C@H](O)C[C@@H]4C[C@H](O)CC[C@]4(C)[C@H]3C[C@H](O)[C@]12C`, the Potency result is “inactive”.

Turning to `COc1cc(OC)c(OC)cc1/C=C/c1nccc2ccccc12`, the Potency is 7.57 µM (active).

`COc1ccc(-c2cn3c(C)c(C(=O)NCc4ccc5c(c4)OCO5)sc3n2)cc1`: the Potency entry is “inactive”.

As for `CCn1c(C)cc(/C=C2/SC(=O)N(C(C)C(=O)OC)C2=O)c1C` (stereo not given), the Potency result is “inactive”.

In the case of `CCN1C(=O)c2cccc3c(S(=O)(=O)N(C(C)=O)c4ccc(OC(C)=O)cc4)ccc1c23`, the Potency was 12 µM (active).

As for `CN(C)c1ccc2c(c1)C(=NO)c1ccccc1-2`, the Potency was 16.9 µM (active).

Turning to `Cc1nc2c(C(=O)Nc3ccc(N4CCCC(O)C4)cc3)snc2c(=O)[nH]1` (stereo not given), the Potency result is “inactive”.

As for `O=c1[nH][nH]cc1C=Nc1cc(Cl)ccc1O`, the Potency is 8.49 µM (active).

Take `Nc1nc2cc3ccccc3cc2[nH]c1=O`: the Potency result was “inactive”.

On to `COc1ccc2c(c1)c1nnc(SC(C)C)nc1n2C`, for which the Potency is 4.78 µM (active).

With `Cc1cc(C(=O)c2ccccc2)cc(C)c1O`, the Potency entry was “inactive”.

Consider `Oc1ccc(-c2nc3c4c(ncn3n2)-c2ccccc2CC42CCCC2)cc1`, for which the Potency entry is “inactive”.

For `CN(C)CCNc1ccc2ncn3c4ccc(O)cc4c(=O)c1c23`, the Potency is 1.9 µM (active).

Regarding `CCOC(=O)c1cnc2c(C#N)cnn2c1N`, the Potency is 10.7 µM (active).

Consider `CC1Cc2ccccc2N1C(=O)C1CCCN1S(=O)(=O)c1ccc(Cl)cc1` (stereo not given), for which the Potency entry was “inactive”.

Turning to `O=C(Cn1c(S(=O)(=O)Cc2ccccc2)nc2ccccc21)N1CCCCC1`, the Potency result was “inactive”.

As to `COc1ccc2oc(C(=O)Nc3cccc(S(=O)(=O)N4CCOCC4)c3)c(C)c2c1`, the Potency entry was “inactive”.

`Cc1cc(NC(=O)CSc2nnc(Nc3ccccc3F)s2)no1`: the Potency result was “inactive”.

Turning to `Cn1c(-c2cc(Cl)ccc2O)nc2c1c(=O)[nH]c(=O)n2Cc1ccccc1`, the Potency entry is “inactive”.

Regarding `O=C1C(NS(=O)(=O)c2ccc(Br)cc2)=C(N2CCCCC2)C(=O)c2ccccc21`, the Potency is 13.5 µM (active).

In the case of `O=C(O)CCc1c2ccc(=O)c(O)c-2oc2c(O)c(O)ccc12`, the Potency is 16.9 µM (active).

In the case of `COc1ccc(-n2c(SCC(=O)Nc3cc(C(=O)O)ccc3C)nc3ccccc3c2=O)cc1Cl`, the Potency is 8.49 µM (active).

With `Cc1nc(S/C(=C\c2ccc(-c3ccc(C(=O)O)c(Cl)c3)o2)C(=O)O)n[nH]1`, the Potency was 13.5 µM (active).

As for `Cc1ccc(Nc2nc(N)nc(CSc3nnc(C)s3)n2)cc1`, the Potency result is “inactive”.

As to `O=S(=O)(c1ccccc1)[C@@]1(c2ccccc2)C[C@@H]2ON=C(c3cccc(-c4ccccc4)c3)[C@@H]2C1`, the Potency result was “inactive”.

`Cc1cccc(NC2=C(NCCO)C(=O)c3ccccc3C2=O)c1`: the Potency is 12 µM (active).

In the case of `Cc1ccccc1OCCn1cc(C(=S)N2CCN(C)CC2)c2ccccc21`, the Potency is 15.1 µM (active).

For `Oc1c(Br)cc(Br)cc1CNc1cccc2cccnc12`, the Potency was 5.36 µM (active).

Consider `CC(C)n1ncc2c(C(=O)N3CCN(Cc4ccc(Br)s4)CC3)cc(C3CC3)nc21`, for which the Potency result was “inactive”.

As to `CCC(=O)c1cn(CC(=O)Nc2c(C)cccc2C)c2ccccc12`, the Potency entry is “inactive”.

In the case of `COc1ccc(Nc2nc(-c3c(C)nc4ncccn34)cs2)cc1`, the Potency is 2.69 µM (active).

Turning to `CCn1c(SCC(=O)N2CCN(c3ccccc3)CC2)nc2c(c1=O)SC(C)C2` (stereo not given), the Potency result was “inactive”.

In the case of `Cc1cc2oc(C(=O)N3CCN(Cc4ccccc4)CC3)c(C)c2cc1C`, the Potency entry is “inactive”.

As for `O=C1C(NS(=O)(=O)c2cccs2)=C(N2CCN(Cc3ccccc3)CC2)C(=O)c2ccccc21`, the Potency is 10.7 µM (active).

For the compound `Cc1cccn2c(=O)c3cc(S(=O)(=O)c4ccc(F)cc4)c(=N)n(Cc4ccco4)c3nc12`, the Potency result was “inactive”.

`O=C1CCCC2=C1C(c1ccco1)Nc1ccc3ccccc3c12` (stereo not given): the Potency entry is “inactive”.

Take `Cc1ccc(-c2csc(N3CCN(CCCn4c(C(F)(F)F)nc5ccccc54)CC3)n2)cc1`: the Potency entry was “inactive”.

Take `Cn1c(=O)c(N)c2c3c(c(Br)ccc31)C(=O)c1ccccc1-2`: the Potency is 9.53 µM (active).

`CNc1cccc2c1C(=O)c1ccccc1C2=O`: the Potency is 2.39 µM (active).

Take `Cc1c(C(=O)O)cccc1-c1ccc(/C=C2\SC(=O)NC2=O)o1`: the Potency entry was “inactive”.

As for `CN(C)c1ccc(/C=C2\C=Cc3ccccc32)cc1[N+](=O)[O-]`, the Potency is 7.57 µM (active).

On to `CCn1cc(C(=O)N[C@@H](C)C(=O)NCCCn2ccnc2)c(=O)c2cc3c(cc21)OCO3`, for which the Potency entry is “inactive”.

Consider `CCCNC(=O)C1(C)CCN(Cc2cccc(OC(=O)c3ccccc3)c2)C1` (stereo not given), for which the Potency result was “inactive”.

Consider `O=C(O)CCN1C(=O)/C(=C/c2ccc(-c3nc4ccccc4s3)o2)SC1=S`, for which the Potency is 3.01 µM (active).

Take `CN(C)S(=O)(=O)n1cnc2ccccc21`: the Potency entry was “inactive”.

In the case of `CC1(C)CC(=O)C(C2C3=C(CC(C)(C)CC3=O)Oc3c(Br)cc(Br)cc32)=C(O)C1` (stereo not given), the Potency was 4.78 µM (active).

`COc1cc(N(C)C)ccc1/C=C1\C=Cc2ccccc21`: the Potency is 8.49 µM (active).

`COc1ccc(NC(=O)c2ccc(COc3ccccc3)o2)c(OC)c1`: the Potency entry is “inactive”.

For `O=C(O)CSCc1nc2cccnc2n1C1CCCCC1`, the Potency result is “inactive”.

With `C[N+](C)(CCCCCI)c1ccc(/C=C/c2nc3ccccc3s2)cc1`, the Potency was 12 µM (active).

As to `CNC(=O)c1cc2c(cn1)[nH]c1ccccc12`, the Potency entry is “inactive”.

On to `Cn1nc([N+](=O)[O-])nc1Sc1cccc2cccnc12`, for which the Potency is 2.69 µM (active).

As to `O=C1c2cccc(Sc3ccccc3)c2C(=O)c2c(Sc3ccccc3)cccc21`, the Potency was 3.79 µM (active).

Turning to `CCN(CC)S(=O)(=O)c1cc(OC)ccc1N=Nc1ccc(O)c2ncccc12`, the Potency result was “inactive”.

As for `Cc1nn(-c2ccccc2)c2c1C(c1cccnc1)N1C=C(S(=O)(=O)N3CCCCC3)C=CC1=N2` (stereo not given), the Potency result was “inactive”.

Take `Cc1nc(C)c(-c2csc(Nc3ccc(O)c(C(=O)O)c3)n2)s1`: the Potency is 15.1 µM (active).

Take `O=C(/C=C/c1cccc([N+](=O)[O-])c1)Nc1cccc(NC(=O)c2cccs2)c1`: the Potency result is “inactive”.

`O=c1nc2c(O)cccn2c2c1c(=O)[nH]c1ccccc12`: the Potency was 3.79 µM (active).

On to `COc1cc(OC)c(OC)cc1/C=C1\C=Cc2ccccc21`, for which the Potency is 12 µM (active).

Turning to `CC(=O)Nc1ccc(S(=O)(=O)NCc2ccc3[nH]c(C)cc3c2)cc1`, the Potency result is “inactive”.

`O=C(NC1CC1)c1ccc2nc(-c3ccco3)c(-c3ccco3)nc2c1`: the Potency was 8.49 µM (active).

Turning to `O=C(CCn1c(=O)oc2ccccc21)NCc1ccc2c(c1)OCO2`, the Potency result is “inactive”.

As to `O=C(O)C1=NN(c2cc(Cl)c(S(=O)(=O)O)cc2Cl)C(=O)C1`, the Potency result is “inactive”.

Turning to `COCc1cc(O)c(O)c(O)c1-c1c(COC)cc(O)c(O)c1O`, the Potency result was “inactive”.

As for `CCOc1ccc2ccccc2c1C(=O)N[C@@H]1C(=O)N2[C@@H]1SC(C)(C)[C@@H]2C(=O)O`, the Potency entry is “inactive”.
